Experimental findings from PubChem BioAssay (Tox21) are described below.

Several values for one entry are separate records, joined by “and”; a condition that tells them apart may be missing. Equal entries are not always repeated. Records with an inconclusive call do not appear. Some structures have more than one record in an assay (separate samples or runs), and their calls can disagree. Activity calls are given as the source filed them. Unless noted, calls come from the whole dose curve; as a rule, active = well fitted curve in the direction sought with a large enough effect in the repeat runs; inconclusive = weak or mixed curves; inactive = no such curve, though single readings can be large; an effect the other way counts as inactive or inconclusive.

The nature of assay [1]: qHTS assay to identify small molecule antagonists of the androgen receptor (AR) signaling pathway using the MDA cell line in the presence of 0.5 nM R1881 - cell viability counter screen (AID 1259242). Note: % is set by controls: 0 for no effect and ±100 for the full control effect; nearly all actives have a fitted effect of over 45% in size. Summed up: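 MDA-kb2 cells (human breast carcinoma, stably carrying MMTV-luciferase reporter) were exposed to compounds with 0.5 nM R1881 (final) for 16 hr at 37C, 0% CO2; viability then read as live-cell protease fluorescence (CellTiter-Fluor, 30 min) in the same wells.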
For orientation: qHTS replaces the single test concentration by a dilution series.

Assay [2] deals with Androgen receptor (Homo sapiens) (UniProt P10275). The assay is described as follows: qHTS assay to identify small molecule antagonists of the androgen receptor (AR) signaling pathway using the MDA cell line in the presence of 0.5 nM R1881 (AID 1259243). Note: potency is the fitted concentration of half-maximal effect; nearly all actives have a fitted effect of over 50% in size. Summed up:
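MDA-kb2 human breast carcinoma cells carrying an MMTV-luciferase reporter (AR- and GR-responsive) were plated, rested 5 hr at 37C, dosed with compounds, then stimulated with 0.5 nM R1881 (final) for 16 hr; luminescence was read after ONE-Glo.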

Assay [3] concerns the target Estrogen receptor (Homo sapiens) (UniProt P03372). The assay is described as follows: qHTS assay to identify small molecule antagonists of the estrogen receptor alpha (ER-alpha) signaling pathway using the BG1 cell line in the presence of 0.1 nM 17-beta-estradiol (AID 1259244). Note: % is set by controls: 0 for no effect and ±100 for the full control effect; nearly all actives have a fitted effect of over 50% in size. Summed up:
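VM7Luc4E2 cells (endogenous full-length ER-alpha, stable 4xERE-luciferase) were grown 5 days in phenol red-free medium with charcoal-stripped FBS, then exposed 22 h at 37C to compounds plus 0.1 nM (final) 17beta-estradiol; ONE-Glo luminescence read-out.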

The nature of assay [4]: qHTS assay to identify small molecule HDAC inhibitors - cell viability counter screen (AID 1259365). Note: series mostly up to about 92 µM; % is set by controls: 0 for no effect and ±100 for the full control effect; nearly all actives have a fitted effect of over 50% in size. Summed up: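 CellTiter-Glo luminescence (30 min, room temperature) reported viability after a 2 h compound exposure at 37 C. Cells: wild-type HCT-116, 1,500 per well, seeded the night before.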
The nature of assay [5]: qHTS assay to identify small molecule agonists of the sonic hedgehog signaling (Shh) pathway - cell viability counter screen (AID 1259366). Note: % is set by controls: 0 for no effect and ±100 for the full control effect; nearly all actives have a fitted effect of over 50% in size. Summed up: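 Cytotoxicity counter screen: CellTiter-Fluor reagent added after 23 h compound exposure, then 1 h at 37C and fluorescence read. Cells were 3T3 Gli1-Luc, seeded 2,000 per well and dosed 4 h post-plating.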
Assay [6] can be described thus: qHTS assay to identify small molecule antagonists of the sonic hedgehog signaling (Shh) pathway - cell viability counter screen (AID 1259367). For viability change, negative = cytotoxic: % is set by controls: 0 for no effect and ±100 for the full control effect. Note: nearly all actives have a fitted effect of over 55% in size. Note: potency is the fitted concentration of half-maximal effect. Summed up:
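Cells: 3T3 Gli1-Luc, 2,000/well, 4 hr pre-incubation. Compounds in DMSO, then conditioned medium. Incubation 24 hr, 37C, 5% CO2. CellTiter-Fluor at 23 hr, 1 hr, fluorescence.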

Assay [7] can be described thus: qHTS assay to identify small molecule agonists of the sonic hedgehog signaling (Shh) pathway (AID 1259368; calls by dose curve; note: series mostly up to about 92 µM; % is set by controls: 0 for no effect and ±100 for the full control effect; nearly all actives have a fitted effect of over 15% in size). Summed up:
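NIH/3T3-derived 3T3Gli1-Luc cells carrying a stably integrated Gli1 response element–firefly luciferase reporter were plated, left 4 hr at 37 C, then given compounds in DMSO for 24 hr. Luminescence was read 30 min after adding luciferase reagent.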

A short description of assay [8]: qHTS assay to identify small molecule antagonists of the sonic hedgehog signaling (Shh) pathway (AID 1259369; calls by dose curve; note: % is set by controls: 0 for no effect and ±100 for the full control effect; nearly all actives have a fitted effect of over 45% in size). Summed up: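 NIH/3T3-derived 3T3Gli1-Luc cells with stably integrated Gli1-Luc reporter were preincubated 4hr at 37 C, then given compounds in DMSO plus Shh conditioned medium and incubated 24hr. Firefly luciferase luminescence read after 30min reagent at room temperature.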

Assay [9] deals with Estrogen receptor beta (Homo sapiens) (UniProt Q92731). Briefly: qHTS assay to identify small molecule agonists of the estrogen receptor beta (ER-beta) signaling pathway (AID 1259377; active = well fitted activation curve with a large enough effect in the signal ratio in the repeat runs, not every such curve was filed as active; the % refers to the signal ratio; note: % is set by controls: 0 for no effect and ±100 for the full control effect). Summed up: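 Ratiometric beta-lactamase FRET read-out came after 2 h substrate loading at room temperature. It followed 16 h compound treatment at 37C of GripTite HEK293T cells carrying a UAS-bla reporter, plated in 2% charcoal-stripped FBS medium.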

For assay [10] the target is unchanged. Briefly: qHTS assay to identify small molecule antagonists of the estrogen receptor beta (ER-beta) signaling pathway (AID 1259378; active = well fitted inhibition curve with a large enough effect in the signal ratio in the repeat runs, not every such curve was filed as active; the % refers to the signal ratio; note: % is set by controls: 0 for no effect and ±100 for the full control effect). Summed up: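 Antagonist mode: compounds added to beta-lactamase reporter HEK293T ER-beta-UAS cells stimulated with E2 (1nM final), 16 hr at 37C. LiveBLAzer B/G FRET substrate, 2 hours room temperature, fluorescence read-out.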

A short description of assay [11]: qHTS assay to identify small molecule agonists of the androgen receptor (AR) signaling pathway in the presence of an antagonist - cell viability counter screen (AID 1259379). Note: nearly all actives have a fitted effect of over 25% in size. Note: potency is the fitted concentration of half-maximal effect. Summed up:
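MDA-kb2 human breast carcinoma cells (stable MMTV-luciferase, AR/GR responsive) were seeded 3,000 cells/well, pre-incubated 5 hr at 37C without CO2, then given 3.0uM nilutamide and compounds at 15 concentrations for 16 hr. Viability was read by CellTiter-Fluor fluorescence.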

The nature of assay [12]: qHTS assay to identify small molecule agonists of the estrogen receptor beta (ER-beta) signaling pathway - cell viability counter screen (AID 1259380). Note: % is set by controls: 0 for no effect and ±100 for the full control effect; nearly all actives have a fitted effect of over 30% in size. Summed up:
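ER-beta-UAS-bla HEK293T cells in medium with 2% charcoal-stripped FBS were preincubated 6 hr at 37C, dosed with compound in DMSO for 16 hr, then after the bla read, CellTiter-Glo was added for 30 min at room temperature; luminescence recorded.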

Assay [13] concerns the target Androgen receptor (Homo sapiens) (UniProt P10275). Briefly: qHTS assay to identify small molecule agonists of the androgen receptor (AR) signaling pathway in the presence of an antagonist (AID 1259381; calls by dose curve; note: % is set by controls: 0 for no effect and ±100 for the full control effect; nearly all actives have a fitted effect of over 15% in size). Summed up:
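MDA-kb2 human breast carcinoma cells carrying an MMTV-luciferase reporter (AR- and GR-responsive) were treated with compounds at 15 concentrations plus 3.0uM final nilutamide for 16hr at 37C without CO2; luminescence was read after ONE-Glo addition.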

Assay [14] can be described thus: qHTS assay to identify small molecule antagonists of the estrogen receptor beta (ER-beta) signaling pathway - cell viability counter screen (AID 1259382). Note: series mostly up to about 92 µM; % is set by controls: 0 for no effect and ±100 for the full control effect; nearly all actives have a fitted effect of over 55% in size. Summed up: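 ER-beta-UAS-bla HEK293T cells (2,000/well, 2% charcoal-stripped FBS) were pre-incubated 6 hr at 37C, then given compound plus 1nM final 17-beta-estradiol for 16 hr. Viability was read in the same wells by CellTiter-Glo luminescence after 30 min at room temperature.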

Assay [15] deals with Estrogen receptor (Homo sapiens) (UniProt P03372). Briefly: qHTS assay to identify small molecule agonists of the estrogen receptor alpha (ER-alpha) signaling pathway in the presence of an antagonist (AID 1259383; calls by dose curve; note: top concentration of the series differs between compounds; % is set by controls: 0 for no effect and ±100 for the full control effect; nearly all actives have a fitted effect of over 15% in size). Summed up: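 VM7Luc4E2 cells (endogenous full-length ER-alpha, 4×ERE-luciferase) were precultured 5 days in phenol red-free medium with 10% charcoal-stripped FBS, given 10.0nM ICI-182,780 (final), then treated with compounds at 15 concentrations for 22hr at 37C; luminescence read with ONE-Glo.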

A short description of assay [16]: qHTS assay to identify small molecule HDAC inhibitors (AID 1259364). Note: top concentration of the series differs between compounds; % is set by controls: 0 for no effect and ±100 for the full control effect; nearly all actives have a fitted effect of over 45% in size. Summed up:
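Wild-type HCT-116 cells were plated overnight, exposed to compounds for 2 h at 37 °C, then given HDAC-Glo class I/II luminogenic reagent for 30 min at room temperature before luminescence was read.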

The nature of assay [17]: qHTS assay to identify small molecule agonists or antagonists of the thyroid stimulating hormone receptor (TSHR) signaling pathway - wild type cell line counter screen (AID 1259384; calls by dose curve; note: potency is the fitted concentration of half-maximal effect). Summed up: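 Counter screen in untransfected Hek293: compounds (15-point titration, triplicate) plus phosphodiesterase inhibitor Ro20-1724 added after 18 h plating; 30 min RT. Intracellular cAMP via competitive d2/cryptate immunoassay, 1 h incubation.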

In assay [18] the target is Thyrotropin receptor (Homo sapiens) (UniProt P16473). Briefly: qHTS assay to identify small molecule antagonists of the thyroid stimulating hormone receptor (TSHR) signaling pathway (AID 1259385; calls by dose curve; note: % is set by controls: 0 for no effect and ±100 for the full control effect; nearly all actives have a fitted effect of over 20% in size). Summed up:
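Antagonist mode: compound-treated TSHR-expressing HEK293 cells were stimulated with 1.5 ng/mL TSH (final) in presence of Ro20-1724 for 30 min at RT. HTRF cAMP detection after 1 h; each compound tested at 15 concentrations, triplicate.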

A short description of assay [19]: qHTS assay to identify small molecule phospholipidosis (PLD) inducers (AID 1259344; active = well fitted curve in the direction sought with a large enough effect; an effect the other way counts as inactive or inconclusive; note: % is set by controls: 0 for no effect and ±100 for the full control effect). Summed up: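 Phospholipidosis is scored by imaging LipidTOX-stained pits in HepG2 cells exposed to compound for 24 h at 37 C; pit counts and integrated intensities per well and per cell serve as outputs.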
Assay [20] in a line: qHTS assay to identify small molecule agonists of the estrogen receptor alpha (ER-alpha) signaling pathway in the presence of an antagonist - cell viability counter screen (AID 1259386). Note: nearly all actives have a fitted effect of over 30% in size. Note: potency is the fitted concentration of half-maximal effect. Summed up: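 VM7Luc4E2 cells (endogenous full-length ER-alpha, 4×ERE-luciferase) were held 5 days in phenol red-free medium with 10% charcoal-stripped FBS, plated, then given 10.0nM ICI-182,780 and compounds at 15 concentrations for 22hr at 37C; viability read by CellTiter-Fluor fluorescence.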

Sequence of Estrogen receptor (Homo sapiens) (P03372 whole entry, looked up): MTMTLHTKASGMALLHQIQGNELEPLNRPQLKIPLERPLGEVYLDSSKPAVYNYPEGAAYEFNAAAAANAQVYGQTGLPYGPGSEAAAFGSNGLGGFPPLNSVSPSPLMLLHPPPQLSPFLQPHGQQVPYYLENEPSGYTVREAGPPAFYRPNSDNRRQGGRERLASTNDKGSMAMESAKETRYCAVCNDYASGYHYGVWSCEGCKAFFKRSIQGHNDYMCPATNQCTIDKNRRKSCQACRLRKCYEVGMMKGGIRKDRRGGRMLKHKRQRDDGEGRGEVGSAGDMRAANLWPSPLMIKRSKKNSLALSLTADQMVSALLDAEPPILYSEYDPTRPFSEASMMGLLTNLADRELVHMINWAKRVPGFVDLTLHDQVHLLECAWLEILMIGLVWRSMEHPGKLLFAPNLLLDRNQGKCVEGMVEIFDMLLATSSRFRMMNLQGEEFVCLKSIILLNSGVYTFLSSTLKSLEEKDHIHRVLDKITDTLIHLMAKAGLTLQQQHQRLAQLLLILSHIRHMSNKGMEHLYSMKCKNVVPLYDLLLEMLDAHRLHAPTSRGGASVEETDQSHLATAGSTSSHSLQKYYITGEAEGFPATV
Sequence of Estrogen receptor beta (Homo sapiens) (Q92731 whole entry, looked up): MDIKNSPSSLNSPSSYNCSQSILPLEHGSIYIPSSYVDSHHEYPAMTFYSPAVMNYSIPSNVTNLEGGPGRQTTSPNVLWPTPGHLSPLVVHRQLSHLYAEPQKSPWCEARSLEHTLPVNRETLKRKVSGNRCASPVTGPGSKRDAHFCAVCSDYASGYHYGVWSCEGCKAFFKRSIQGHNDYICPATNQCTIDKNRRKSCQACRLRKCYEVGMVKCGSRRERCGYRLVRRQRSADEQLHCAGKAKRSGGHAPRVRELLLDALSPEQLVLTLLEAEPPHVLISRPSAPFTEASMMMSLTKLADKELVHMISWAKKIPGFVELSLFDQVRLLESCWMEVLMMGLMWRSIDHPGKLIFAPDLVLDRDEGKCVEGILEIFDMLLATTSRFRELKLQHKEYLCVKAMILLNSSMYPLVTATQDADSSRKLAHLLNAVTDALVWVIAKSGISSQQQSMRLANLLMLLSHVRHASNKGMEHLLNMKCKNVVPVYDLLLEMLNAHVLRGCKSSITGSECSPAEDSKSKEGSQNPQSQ
Sequence of Thyrotropin receptor (Homo sapiens) (P16473 whole entry, looked up): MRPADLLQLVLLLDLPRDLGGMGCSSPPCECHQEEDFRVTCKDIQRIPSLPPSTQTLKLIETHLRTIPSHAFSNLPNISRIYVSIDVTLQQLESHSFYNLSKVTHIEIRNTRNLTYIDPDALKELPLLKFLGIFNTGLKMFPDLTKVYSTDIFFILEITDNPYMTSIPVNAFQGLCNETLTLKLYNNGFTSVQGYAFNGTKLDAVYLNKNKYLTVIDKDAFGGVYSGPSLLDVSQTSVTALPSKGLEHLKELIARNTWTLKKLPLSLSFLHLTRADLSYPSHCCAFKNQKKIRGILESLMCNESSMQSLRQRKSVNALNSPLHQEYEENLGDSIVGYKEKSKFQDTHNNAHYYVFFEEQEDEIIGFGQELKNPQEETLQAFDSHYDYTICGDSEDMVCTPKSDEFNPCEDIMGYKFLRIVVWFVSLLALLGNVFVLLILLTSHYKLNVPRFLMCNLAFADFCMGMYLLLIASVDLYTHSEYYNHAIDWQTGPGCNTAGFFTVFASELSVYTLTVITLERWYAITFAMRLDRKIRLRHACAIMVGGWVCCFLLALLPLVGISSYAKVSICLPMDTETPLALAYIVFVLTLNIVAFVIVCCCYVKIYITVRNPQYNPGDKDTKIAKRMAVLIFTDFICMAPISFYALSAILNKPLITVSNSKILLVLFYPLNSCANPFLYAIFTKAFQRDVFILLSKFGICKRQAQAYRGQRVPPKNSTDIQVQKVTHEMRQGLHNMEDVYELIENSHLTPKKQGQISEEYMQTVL
Sequence of Androgen receptor (Homo sapiens) (P10275 whole entry, looked up): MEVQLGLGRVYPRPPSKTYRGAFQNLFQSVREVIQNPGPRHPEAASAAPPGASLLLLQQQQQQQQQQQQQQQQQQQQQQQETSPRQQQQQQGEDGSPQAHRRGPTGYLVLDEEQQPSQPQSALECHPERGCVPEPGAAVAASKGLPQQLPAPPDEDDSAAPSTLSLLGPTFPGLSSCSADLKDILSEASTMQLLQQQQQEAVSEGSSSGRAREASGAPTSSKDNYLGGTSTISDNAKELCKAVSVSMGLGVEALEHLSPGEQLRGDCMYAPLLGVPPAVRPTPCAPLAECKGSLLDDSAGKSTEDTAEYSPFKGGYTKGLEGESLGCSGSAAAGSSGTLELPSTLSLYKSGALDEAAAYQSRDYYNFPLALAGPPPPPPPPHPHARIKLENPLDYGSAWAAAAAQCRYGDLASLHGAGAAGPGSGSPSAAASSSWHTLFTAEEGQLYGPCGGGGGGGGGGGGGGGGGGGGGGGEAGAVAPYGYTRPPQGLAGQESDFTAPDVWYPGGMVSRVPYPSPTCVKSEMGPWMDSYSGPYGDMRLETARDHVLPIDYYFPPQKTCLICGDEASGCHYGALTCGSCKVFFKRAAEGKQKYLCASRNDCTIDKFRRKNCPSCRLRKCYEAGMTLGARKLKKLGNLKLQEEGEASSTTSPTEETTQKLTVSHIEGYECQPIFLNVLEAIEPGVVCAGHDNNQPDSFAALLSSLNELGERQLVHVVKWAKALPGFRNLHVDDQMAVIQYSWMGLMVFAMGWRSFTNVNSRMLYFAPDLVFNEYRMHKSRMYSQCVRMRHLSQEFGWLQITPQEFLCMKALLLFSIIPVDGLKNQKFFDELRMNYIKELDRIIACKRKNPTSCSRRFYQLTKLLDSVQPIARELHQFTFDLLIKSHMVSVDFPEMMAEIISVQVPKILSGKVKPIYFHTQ

With `c1ccc2c(c1)[nH]c1ccccc12`, the Potency result in assay [1], in assay [3], in assay [5], in assay [6], in assay [7] and in assay [8] was “inactive” in each case. Also, the Potency entry in assay [9], in assay [10], in assay [11], in [12], in assay [13] and in assay [14] was “inactive” each time. Further, in assay [15], the Potency result is “inactive”. The Potency in assay [2] is 8.49 µM (active) and 8.63 µM (active). Moreover, the result in [4] was inactive.

For `Cc1ccc(N)c([N+](=O)[O-])c1`, the Potency entry in assay [1], in [3], in assay [16], in assay [5], in assay [6] and in [7] was “inactive” throughout. The Potency result in [8], in assay [9], in assay [10], in assay [11], in [12] and in assay [14] was “inactive” each time. In addition, the Potency result in assay [15], in [17] and in assay [18] was “inactive” each time. Also, in assay [4], the compound was called inactive.

With `CNC[C@H](O)c1ccc(O)c(O)c1`, the Potency result in assay [1], in assay [3], in [19], in assay [5], in [7] and in assay [11] was “inactive” each time. The Potency entry in assay [12], in assay [14], in assay [15] and in assay [18] was “inactive” in each case. Also, the compound was classed as inactive in assay [4]. Besides, the viability change, negative = cytotoxic in [6] is -0.782% [at 19 µM] (inactive). For the same compound, the Potency in [17] was 1.66 µM (active) and 111 nM (active).

For `CCO[Si](CCCNC(N)=O)(OCC)OCC`, the Potency result in [1], in assay [3], in assay [16], in assay [5], in assay [6] and in assay [7] was “inactive” each time. The Potency result in [8], in [9], in [10], in [11], in [12] and in [14] was “inactive” each time. For the same compound, the Potency entry in [15], in assay [17] and in assay [18] was “inactive” each time. For the same compound, the outcome in assay [4] was inactive.

With `CC1(C)O[C@@H]2C[C@H]3[C@@H]4C[C@H](F)C5=CC(=O)C=C[C@]5(C)[C@@]4(F)[C@@H](O)C[C@]3(C)[C@]2(C(=O)CO)O1`, the Potency entry in [1], in [3], in assay [19], in [16], in assay [5] and in [6] was “inactive” throughout. For the same compound, the Potency entry in [7], in assay [8], in assay [11], in [12], in assay [14] and in [15] was “inactive” in each case. Moreover, the Potency result in [18] and in assay [20] was “inactive” throughout. For the same compound, in [4], the outcome was inactive.

As to `NCCS(=O)(=O)O`, the Potency result in assay [1], in [3], in assay [19], in assay [16], in [5] and in [7] was “inactive” each time. Further, the Potency result in assay [9], in assay [10], in assay [12], in assay [14], in assay [15] and in assay [17] was “inactive” each time. Moreover, the Potency entry in assay [18] was “inactive”. The call in assay [4] was inactive. Besides, the Potency in assay [6] was 22.5 µM (active) and inactive; in [11] it was 25.3 µM (active) and inactive; in assay [20], 25.3 µM (active) and inactive.

As for `Cc1ccc(S(=O)(=O)O)cc1C`, the Potency result in assay [1], in assay [3], in [19], in assay [16], in assay [5] and in assay [6] was “inactive” each time. The Potency result in [7], in assay [11], in assay [12], in assay [14], in [15] and in [17] was “inactive” throughout. In addition, the Potency entry in assay [18] and in assay [20] was “inactive” in each case. For the same compound, the outcome in assay [4] was inactive.

With `O=C(O)COCCN1CCN(C(c2ccccc2)c2ccc(Cl)cc2)CC1` (configuration not stated), the Potency result in [1], in [3], in [19], in assay [5], in assay [6] and in assay [7] was “inactive” each time. For the same compound, the Potency result in assay [9], in assay [10], in assay [11], in [12], in assay [14] and in assay [15] was “inactive” throughout. Also, the Potency entry in [18] and in assay [20] was “inactive” in each case. Besides, in assay [4], the compound was called inactive.
